The text below walks through data of ChEMBL document CHEMBL4513216, “Probing the Open Global Health Chemical Diversity Library for Multistage-Active Starting Points for Next-Generation Antimalarials” (ACS Infect Dis, 2020).

The structures appear in SMILES notation. About 8,600 (12%) of roughly 69,000 compounds showed an effect of 50% or more. The full list was thinned out, with strong results kept by preference.

The subject of this assay is Plasmodium berghei. Briefly: Screen against P. berghei liver stage (PbLuc), transformed with Luciferase, at 10uM. Conditions: tested at 10 uM. The format is functional, HepG2.
Turning to `CN1CCCC(Cc2cncc(C(=O)NC3CC3)c2)C1` (configuration not stated), the INHIBITION is 8.72%.
As for `COCCCN1CC2(CCCN(CCn3cc(Cl)cn3)C2)CCC1=O` (configuration not stated), the INHIBITION stood at 17.4%.
`CCn1c(C)nnc1SCCn1cc(-c2ncc[nH]2)nn1`: the INHIBITION was 7.1%.
In the case of `O=C(Nc1ccccc1)N1CCC(n2cc3[nH]cccc-3c2=O)CC1`, the INHIBITION amounted to 32%.
As for `CN1C[C@@H](N)C[C@H]1C(=O)N1CCC(CCCc2ccccc2)CC1`, the figure is 55.9%; as for `CCc1ocnc1C(=O)N1CCCC1c1noc(C)n1` (configuration not stated), 5.07%.
Take `Cn1ncc2c1CCCC2NCc1cc(Br)cs1` (configuration not stated): the INHIBITION is reported as 31.1%.
On to `CN(C)C(=O)CNC(=O)c1ccc(Cl)cc1F`, for which the INHIBITION is -12.6%.
Turning to `CC(C)c1nc(CN(C)C(=O)C(O)c2ccc(Cl)cc2)cs1` (configuration not stated), the INHIBITION is recorded as -15.6%.
Consider `COCCN1C[C@@H](C)[C@@]2(COCCN(C(=O)c3ccncc3)C2)C1`, for which the INHIBITION is given as -8.85%.
Then `O=C1N(Cc2cccnc2)CCC12CCCN(c1ncccn1)C2` (configuration not stated), with 87.2%; and `COCCc1noc(CN2CCCCC2Cn2cccn2)n1` (configuration not stated), with -2.33%.
Then `CCC1CN(CC(=O)NCCN2CCCCCC2)c2ccccc2S1` (configuration not stated), with 0.87%; and `CCn1cc2c(n1)CN(S(=O)(=O)c1cccnc1)CC2COC` (configuration not stated), with 8.85%.
In the case of `CS(=O)(=O)NCC1CCCN(C(=O)Nc2ccccc2Cl)C1` (configuration not stated), the INHIBITION is given as 9.48%.
Then `O=C(CCCC(=O)NCc1cccc(Br)c1)NCCN1CCCC1`, with 17.5%; and `CC(=O)NCCNC(=O)Nc1cccc(Cl)c1SC(F)F`, with 46.4%; and `CCC(=O)c1ccc(OCC(=O)NCC2CCCO2)cc1` (configuration not stated), with 3.48%.
As to `CSCC(CCO)NC(=O)Nc1cc(Br)ccc1C` (configuration not stated), the INHIBITION is given as -4.94%.
`CNC(=O)c1cn2cc(-c3cccc(Cl)c3)n(CC=C(C)C)c(=O)c2n1`: the INHIBITION is 76.7%.
`O=C([C@@H]1CC[C@@H]2[C@@H](CCN2CCOCc2ccccc2)O1)N1CCCC1`: the INHIBITION is reported as 32.1%.
Take `Cn1c(=O)oc2ccc(NC(=O)N3CCc4ccccc4C3)cc21`: the INHIBITION came to -3.43%.
For the compound `O=C(NCc1ccccc1-n1cccn1)N1CCC(N2CCCC2)C1` (configuration not stated), the INHIBITION is given as 17.4%.
On to `CCCOC1CCCN(C(=O)c2csc(S(N)(=O)=O)c2)C1` (configuration not stated), for which the INHIBITION is listed as 0.991%.
Consider `CCn1nc(C)c(C(=O)NCc2csc(C3CC3)n2)c1C`, for which the INHIBITION was determined as 76.3%.
As for `FC(F)(F)c1nc(NC2CCCC2)c2ccccc2n1`, the INHIBITION came out at 88.4%.
Then `Cc1cccc2c1cnn2CCCNC(=O)C1CC1`, with 66.5%; and `Cn1cnc(NC(=O)C2CC(=O)N(c3cccc(F)c3)C2)n1` (configuration not stated), with 6.448%; and `NC1CCCCN(Cc2cc(C3CCCCC3)no2)C1` (configuration not stated), with 57.8%.
As for `COCC1COCCC12CCN(C(=O)COc1ccccc1)CC2` (configuration not stated), the figure is -10.3%; as for `N#Cc1cccc(CN2C(=O)C3(CCNCC3)Nc3ccccc32)c1`, 25.5%.
As for `Cc1cc(C(=O)NCC(Cc2cccc(F)c2)N2CCCCC2=O)no1` (configuration not stated), the figure is 34.9%; as for `CCOCCn1nc(C)cc1C(=O)N1CCC2(CC1)[C@H](O)C[C@@H]2OCC`, 9.63%; as for `CSc1nsc(NC(=O)N(C)Cc2ccc3c(c2)OCO3)n1`, -29.6%.
Take `Cc1cc2c(=O)n3c(nc2s1)CCN(Cc1cnc(C(C)C)nc1)CC3`: the INHIBITION was 43.7%.
For the compound `O=C(NCC1CCN(c2ccncc2)CC1)C(O)c1ccccc1` (configuration not stated), the INHIBITION is reported as 36.4%.
As for `COCCN(C)C(=O)Nc1ccc2c(ccn2CC(=O)N(C)C)c1`, the INHIBITION is recorded as 19.73%.
As for `c1cncc(OCC2CN(Cc3ccsc3)Cc3nccn3C2)c1` (configuration not stated), the INHIBITION is reported as 39.2%.
Then `Cc1noc(NC(=O)c2ccc(F)cc2)n1`, with 25.1%; and `COc1nccnc1-c1cc(NC2CCCC2)nc2[nH]ccc12`, with 60%.
With `COc1ccccc1OCC(=O)N1CCC[C@]2(C[C@@H](OC)CO2)C1`, the INHIBITION came out at 54.7%.
Regarding `CC(=O)N1CCC1c1cc(N2CC(O)C2)nc(C)n1` (configuration not stated), the INHIBITION is 3.8%.
In the case of `Cc1cc2n(n1)CC(CNCc1cnn(-c3ccccc3)c1)CN2` (configuration not stated), the INHIBITION stood at 15.5%.
Then `Cn1c(CN2CCCCCC2)cc(=O)c(O)c1CN1CCCC1`, with 63.1%.
Turning to `COc1ncccc1CN1CCC2[C@H]1CCN2CCN(C)C` (some centres not stated), the INHIBITION was -20.1%.
For the compound `CC(O)CN1CCN(C(=O)c2ccc(N(C)C)nn2)CC1` (configuration not stated), the INHIBITION was determined as 51.2%.
With `NC(=O)C(CNC(=O)Cc1ccc(F)cc1)Cc1ccc(F)cc1` (configuration not stated), the INHIBITION was 29.2%.
On to `O=C(c1n[nH]c(=O)c2ccccc12)N1CCCCC1c1ccn[nH]1` (configuration not stated), for which the INHIBITION turned out to be 40.9%.
Then `CCc1cccc(-n2nnc(C(=O)O)c2-c2ccncc2)c1`, with 45.8%; and `Cc1ccc(CNC(=O)NCc2cccnc2N(C)C)s1`, with 15.5%; and `COc1ccccc1C(O)CNC(=O)Nc1ccccn1` (configuration not stated), with 35.9%.
As for `Cc1ccc(-c2cn[nH]c2C2CCCN(c3ccnc(C)n3)C2)cc1` (configuration not stated), the figure is 65.3%.
Then `CC(C)c1ccc(O)c(C(=O)NCc2cc[nH]n2)c1`, with 12.8%; and `CSc1nccc(N2CCC(NCc3ccc4nsnc4c3)CC2)n1`, with 76.9%; and `CN(c1ccc(C(=O)NCCCN2CCCC2)c(Cl)c1)S(C)(=O)=O`, with 40.9%.
Turning to `CN(C)CC(=O)N1CCc2cccc(S(=O)(=O)N3CCOCC3)c2C1`, the INHIBITION is recorded as 21.2%.
For `COc1ccccc1CNCc1nn(-c2ccccc2)c2c1CCC2`, the INHIBITION turned out to be 36.8%.
With `CC(C)NC(=O)c1ccc2nnc(C3CCN(C(=O)NC(C)C)C3)n2c1` (configuration not stated), the INHIBITION is reported as 8.85%.
For `CSCC(CCO)Nc1nc(C(F)F)nc2ccccc12` (configuration not stated), the INHIBITION is given as -49%.
In the case of `CCn1cc(CN(C)C(=O)c2cc(C(F)(F)F)n(C)n2)cn1`, the INHIBITION came out at -6.42%.
Regarding `CC(C)(C)c1ccc(-c2n[nH]c3c2CN(CC2CCOC2)CC3)cc1` (configuration not stated), the INHIBITION is reported as 44.3%.
For the compound `O=C(NCC(Cc1cccc(F)c1)N1CCCC1=O)c1ccc[nH]c1=O` (configuration not stated), the INHIBITION came to 3.88%.
As for `COCC(=O)N1C[C@H]2CCC[C@@]2(COC)C1`, the figure is 85.2%.
Then `Cc1noc(CCNC(=O)NCc2ccc(OC3CCCC3)cc2)n1`, with -33.4%; and `CCCC(C(=O)NCCc1nc(C)cs1)N(C)C` (configuration not stated), with 26%.
Regarding `Cc1noc(C2CCC3(CCN(C(=O)c4cc(C5CC5)on4)CC3)O2)n1` (configuration not stated), the INHIBITION was found to be 7.53%.
Turning to `CSc1ccc(C(=O)N2CC(=O)N(Cc3ccccc3)CC(O)C2)cc1` (configuration not stated), the INHIBITION came out at -42.1%.
For `Cc1nc(CO[C@H]2CN(Cc3cccs3)[C@@H]3COC[C@H]23)cs1`, the INHIBITION is 18.2%.
For the compound `Cc1cccc(OCC(O)CNCc2c(C)nn(C)c2N(C)C)c1` (configuration not stated), the INHIBITION stood at -45.2%.
For `COc1ccc(F)c(CN2CCCC(O)(CNC3CCCCC3)C2=O)c1` (configuration not stated), the INHIBITION stood at 4.48%.
As for `CN1CCCN(c2nccc(-c3c[nH]nc3-c3ccncc3)n2)CC1`, the figure is 42.6%.
With `COc1ccc(CNc2c(N3CCN(C(C)=O)CC3)c(=O)c2=O)cc1`, the INHIBITION was 54%.
Consider `CCCc1nnsc1C(=O)N1CCN(CC(O)c2ccco2)CC1` (configuration not stated), for which the INHIBITION is on record as 7.85%.
Regarding `CCc1ncc2c(n1)CN(Cc1nc(-c3ccoc3)no1)CC2`, the INHIBITION came to 27.8%.
`O=C(c1ccnnc1)N1C[C@H](OCc2ccccn2)[C@H]2COC[C@H]21`: the INHIBITION is on record as 5.67%.
Then `Cc1cnc(CN(C)C2CCN(Cc3sc(C)nc3C)C2)o1` (configuration not stated), with 21.6%; and `CC(NC(=O)c1ccnn1C)c1ccc(OCC2CC2)c(F)c1` (configuration not stated), with 68.2%.
In the case of `CC(Cn1ccnc1)NC(=O)NCc1ccccn1` (configuration not stated), the INHIBITION came to 15.34%.
Take `CCN(C(=O)c1ccc2nnc(C3CCN(S(C)(=O)=O)C3)n2c1)C(C)C` (configuration not stated): the INHIBITION was 33.1%.
As for `COCCC(=O)N1CCC2(COCc3c(C)nc(NCC4CC4)nc32)C1` (configuration not stated), the figure is 33%; as for `CNC(=O)CN1C(=O)CN(C(=O)COC)CCC(OC)c2ccccc21` (configuration not stated), 48.7%.
Then `CN1C(=O)CC(c2ccccc2)C12CCN(CCO)CC2` (configuration not stated), with -63.9%; and `CCOc1ccc(Cl)cc1CCNC(=O)Cn1ccccc1=O`, with -47%.
On to `COc1ccc(Br)c(C(=O)NCC2CCN(S(=O)(=O)C3CC3)CC2)c1`, for which the INHIBITION came to 38.5%.
On to `Cc1cnn(C2CCN(Cc3ccccc3)C2)c1N` (configuration not stated), for which the INHIBITION is on record as 56.1%.
Turning to `COCCC1(CO)CCCN(C(=O)CCC(F)(F)F)C1` (configuration not stated), the INHIBITION amounted to -1.49%.
As for `O=C(c1cc[nH]n1)N1CCCC(c2cc(C(F)(F)F)[nH]n2)C1` (configuration not stated), the INHIBITION is given as 25.1%.
As for `CS(=O)(=O)NC1CCN(C(=O)c2cnc(-c3cccnc3)nc2)CC1`, the figure is -32.8%; as for `c1cc(CN2C[C@H](OCC3CCOCC3)[C@H]3COC[C@H]32)co1`, 57.3%; as for `O=C(Nc1ccc(-c2ccccc2)cc1)N1C[C@@H]2CNC[C@]2(C(=O)O)C1`, 41.5%.
As for `CN(C)c1ncccc1CNC(=O)N1CCCC1CN1CCCCC1` (configuration not stated), the figure is 11.6%; as for `COCc1nnc2n1CCN(Cc1ccoc1)C2`, 33%.
On to `CN(C)CCN1C(=O)CC[C@@H]2[C@H]1CCN2Cc1cccc(C#N)c1`, for which the INHIBITION amounted to 49.7%.
For the compound `COc1ccc(N2CCC(N3CCOC(C(F)(F)F)C3)CC2)cc1` (configuration not stated), the INHIBITION came to -25.2%.
`Cc1cccc(CO[C@@H]2CC[C@H]3[C@H]2OCCN3Cc2nccs2)n1`: the INHIBITION was determined as -44.2%.
As to `COCCS(=O)(=O)NCc1ccc(N(C)C)c(C)c1`, the INHIBITION is recorded as 2.65%.
Regarding `CCS(=O)(=O)NCCN(CCO)C1CCc2ccccc21` (configuration not stated), the INHIBITION was 29.4%.
Then `N#Cc1ccc(CNCCS(=O)(=O)N2CCc3ccccc32)cc1`, with 60.3%; and `Cc1ccc(N2CCCC(NCc3nnc4n3CCCC4)C2=O)cc1` (configuration not stated), with -76.95%; and `Cn1ncc(N2CCOC(CCNC(=O)N3CCCCC3)C2)cc1=O` (configuration not stated), with 47.4%.
For the compound `Cc1ncsc1C(=O)N1CCC(O)(CN2CCc3ccccc3C2)C1` (configuration not stated), the INHIBITION stood at 45.6%.
As to `CN(C)c1nc2n(c(=O)n1)CCN2C(=O)Nc1ccc(Cl)c(Cl)c1`, the INHIBITION worked out at 28.4%.
In the case of `CC(C)CCNC(=O)c1ccc(-n2cnc3ccccc3c2=O)cc1`, the INHIBITION is recorded as 26.8%.
Regarding `O=C1CCCN1CCN1CC[C@@]2(O)CCN(c3ncccn3)C[C@H]2C1`, the INHIBITION worked out at 51.2%.
Turning to `CC(C)c1ccc(C(N)c2cccs2)cc1` (configuration not stated), the INHIBITION was 75.6%.
Then `Cc1cc(C)c2nc(CN3CCC(CN)C3)cc(O)c2c1` (configuration not stated), with -8.75%; and `N#CCCN(CC(=O)Nc1ccc(Br)cc1Cl)Cc1cccnc1`, with 64.3%.
